Experimental data taken from PubChem BioAssay (EPA / NIEHS).
Records with an inconclusive call do not appear. The source made the active and inactive calls. The calls were made as follows, unless noted: active = hit-call score of the fitted dose curve at least 0.9, where 1 is the maximum; inactive = score below 0.9.

Read-out: not listed separately
Assay: CEETOX_H295R_DOC_noMTC: CeeTox H295R High-throughput Steroidogenesis Assay for DOC, maximum tolerated concentration (MTC) filtered results only (AID 2283918)
Conditions: actives raise or lower the signal
How it was run: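 H295R cells prestimulated 48 h with 10 uM forskolin, then exposed 48 h to chemical in 0.1% DMSO. 11-Deoxycorticosterone in medium measured by MTBE extraction and HPLC-MS/MS; bidirectional fit vs DMSO, no MTC filter.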

| SMILES | AC50 | outcome |
| --- | --- | --- |
| COc1ccc(C(=O)/C(Br)=C\C(=O)O)cc1 | 13.6 µM (active) |  |
| N#Cc1ccc(C2CCCc3cncn32)cc1 (stereo not drawn) | 1.98 µM (active) |  |
| CCCC=C(C=O)CC |  | inactive |
| CCCCC1C(=O)N(c2ccccc2)N(c2ccccc2)C1=O |  | inactive |
| CC(C)c1ccc(O)c(C(C)C)c1 |  | inactive |
| N#Cc1ccc(C(c2ccc(C#N)cc2)n2cncn2)cc1 |  | inactive |

Read-out: not listed separately
Assay: CEETOX_H295R_ESTRADIOL_noMTC: CeeTox H295R High-throughput Steroidogenesis Assay for Estradiol, maximum tolerated concentration (MTC) filtered results only (AID 2283919)
Conditions: actives raise or lower the signal
How it was run: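 H295R human adrenal cells pre-stimulated 48 h with 10 uM forskolin, then exposed 48 h to chemical (0.1% DMSO final). Estradiol in medium measured by HPLC-MS/MS after MTBE extraction and dansyl derivatization; bidirectional fit versus DMSO, concentrations not MTT-filtered.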

| SMILES | outcome | AC50 |
| --- | --- | --- |
| CCCC=C(C=O)CC | inactive |  |
| CC(C)c1ccc(O)c(C(C)C)c1 | inactive |  |
| N#Cc1ccc(C(c2ccc(C#N)cc2)n2cncn2)cc1 |  | 0.0183 µM (active) |

Read-out: not listed separately
Assay: CEETOX_H295R_PROG_noMTC: CeeTox H295R High-throughput Steroidogenesis Assay for Progesterone (PROG), maximum tolerated concentration (MTC) filtered results only (AID 2283920)
Conditions: actives raise or lower the signal
How it was run: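 H295R cells, prestimulated 48 h with 10 uM forskolin, exposed 48 h to chemical in 0.1% DMSO. Medium progesterone quantified by MTBE extraction and HPLC-MS/MS; bidirectional fit versus DMSO, concentrations not MTT-filtered.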

| SMILES | AC50 | outcome |
| --- | --- | --- |
| COc1ccc(C(=O)/C(Br)=C\C(=O)O)cc1 | 8.09 µM (active) |  |
| N#Cc1ccc(C2CCCc3cncn32)cc1 (stereo not drawn) |  | inactive |
| CCCC=C(C=O)CC |  | inactive |
| CCCCC1C(=O)N(c2ccccc2)N(c2ccccc2)C1=O | 38.7 µM (active) |  |
| CC(C)c1ccc(O)c(C(C)C)c1 |  | inactive |
| N#Cc1ccc(C(c2ccc(C#N)cc2)n2cncn2)cc1 |  | inactive |

Read-out: not listed separately
Assay: CEETOX_H295R_ESTRONE_noMTC: CeeTox H295R High-throughput Steroidogenesis Assay for Estrone, maximum tolerated concentration (MTC) filtered results only (AID 2283921)
Conditions: actives raise or lower the signal
How it was run: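 H295R cells prestimulated 48 h with 10 uM forskolin, then exposed 48 h to chemical in 0.1% DMSO; medium estrone measured by HPLC-MS/MS after MTBE extraction and dansyl derivatization, fitted bidirectionally versus DMSO without MTT-based MTC filtering.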

| SMILES | outcome | AC50 |
| --- | --- | --- |
| CCCC=C(C=O)CC | inactive |  |
| CCCCC1C(=O)N(c2ccccc2)N(c2ccccc2)C1=O | inactive |  |
| CC(C)c1ccc(O)c(C(C)C)c1 | inactive |  |
| N#Cc1ccc(C(c2ccc(C#N)cc2)n2cncn2)cc1 |  | 0.0263 µM (active) |

Biological target: PGR (gene 5241) (UniProt P06401)
Assay: TOX21_PR_BLA_Followup_Antagonist_ratio: Tox21 HEK293 Progesterone Receptor (PR) Antagonism Beta-lactamase Follow-Up Assay, Ratio (AID 2283934; active = hit-call score of the fitted dose curve at least 0.9, where 1 is the maximum)
Conditions: not given
How it was run: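 HEK293T PR-UAS-bla, 2% CS-FBS; 6 hr plating, then cpd + R5020 (1 nM final), 16 hr 37C/5% CO2. B/G FRET substrate 2 h RT. Ratio ch2/ch1 vs DMSO; CellTiter-Glo viability multiplexed, autofluorescence checked.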

Sequence of PGR (gene 5241) (P06401 whole entry, looked up): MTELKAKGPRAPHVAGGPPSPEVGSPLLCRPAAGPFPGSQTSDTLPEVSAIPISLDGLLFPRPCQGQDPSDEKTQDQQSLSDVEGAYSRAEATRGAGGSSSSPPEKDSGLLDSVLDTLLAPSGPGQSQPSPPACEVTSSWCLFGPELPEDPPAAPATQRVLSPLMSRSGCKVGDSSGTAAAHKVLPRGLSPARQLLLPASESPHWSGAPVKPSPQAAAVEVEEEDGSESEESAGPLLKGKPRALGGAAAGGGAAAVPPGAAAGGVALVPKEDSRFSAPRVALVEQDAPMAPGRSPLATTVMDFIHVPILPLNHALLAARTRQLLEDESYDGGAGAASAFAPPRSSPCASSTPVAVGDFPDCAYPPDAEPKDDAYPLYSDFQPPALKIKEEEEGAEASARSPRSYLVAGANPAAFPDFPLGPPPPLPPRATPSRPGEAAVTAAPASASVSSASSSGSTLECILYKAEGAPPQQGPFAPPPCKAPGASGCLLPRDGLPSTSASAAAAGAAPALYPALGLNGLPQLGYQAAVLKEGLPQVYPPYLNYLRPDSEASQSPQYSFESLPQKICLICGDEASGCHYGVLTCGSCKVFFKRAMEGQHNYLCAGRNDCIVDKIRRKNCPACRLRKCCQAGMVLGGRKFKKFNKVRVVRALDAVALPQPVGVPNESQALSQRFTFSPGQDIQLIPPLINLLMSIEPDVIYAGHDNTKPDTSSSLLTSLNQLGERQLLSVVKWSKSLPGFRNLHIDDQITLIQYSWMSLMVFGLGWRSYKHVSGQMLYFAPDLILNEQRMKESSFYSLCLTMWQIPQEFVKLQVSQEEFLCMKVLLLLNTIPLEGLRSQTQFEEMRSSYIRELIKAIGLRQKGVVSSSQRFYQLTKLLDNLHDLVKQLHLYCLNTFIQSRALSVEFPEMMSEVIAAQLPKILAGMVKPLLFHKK

| SMILES | AC50 | outcome |
| --- | --- | --- |
| COc1ccc(-c2coc3cc(O)cc(O)c3c2=O)cc1 | 29.5 µM (active) |  |
| c1ccc2c(c1)[nH]c1ccccc12 |  | inactive |
| Nc1ccc(C(=O)OCCCOC(=O)c2ccc(N)cc2)cc1 |  | inactive |
| Oc1ccc(-c2ccccc2)c(Cl)c1 | 25.7 µM (active) |  |

System: not listed separately
Assay: TOX21_PR_BLA_Followup_Agonist_viability: Viability Assessment in the Tox21 HEK293 Progesterone Receptor (PR) Agonism Beta-lactamase Follow-Up Assay (AID 2283935; active = hit-call score of the fitted dose curve at least 0.9, where 1 is the maximum;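 also: cells exposed to compound for 16 hr at 37 °C; signal loss means lower viability so actives are cytotoxic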)
Conditions: not given
How it was run: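 HEK293T PR-UAS-bla, 3,000 cells/well, 2% CS-FBS; 6 hr pre-incubation; cpd in DMSO, 16 hr 37C; LiveBLAzer 2 hr RT, then CellTiter-Glo 30 min RT, luminescence. Decrease = lost viability.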

| SMILES | outcome |
| --- | --- |
| COc1ccc(-c2coc3cc(O)cc(O)c3c2=O)cc1 | inactive |
| c1ccc2c(c1)[nH]c1ccccc12 | inactive |
| Nc1ccc(C(=O)OCCCOC(=O)c2ccc(N)cc2)cc1 | inactive |
| Oc1ccc(-c2ccccc2)c(Cl)c1 | inactive |

System: not listed separately
Assay: TOX21_PR_BLA_Followup_Antagonist_viability: Viability Assessment in the Tox21 HEK293 Progesterone Receptor (PR) Antagonism Beta-lactamase Follow-Up Assay (AID 2283936; active = hit-call score of the fitted dose curve at least 0.9, where 1 is the maximum;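 also: hits lower the luminescence signal meaning cytotoxicity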)
Conditions: not given
How it was run: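 PR-UAS-bla HEK293T cells (3,000/well, 2% charcoal-stripped FBS) given compound plus R5020 agonist, 16 h at 37C. CellTiter-Glo added after bla read, 30 min at room temperature; luminescence loss indicates cytotoxicity.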

| SMILES | outcome |
| --- | --- |
| COc1ccc(-c2coc3cc(O)cc(O)c3c2=O)cc1 | inactive |
| c1ccc2c(c1)[nH]c1ccccc12 | inactive |
| Nc1ccc(C(=O)OCCCOC(=O)c2ccc(N)cc2)cc1 | inactive |
| Oc1ccc(-c2ccccc2)c(Cl)c1 | inactive |

Biological target: PGR (gene 5241) (UniProt P06401)
Assay: TOX21_PR_LUC_Followup_Antagonist: Tox21 HEK293 Progesterone Receptor (PR) Antagonism Luciferase Follow-Up Assay (AID 2283938; active = hit-call score of the fitted dose curve at least 0.9, where 1 is the maximum;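 also: curve fitted upward as signal gain over DMSO baseline despite antagonist label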)
Conditions: not given
Source text: TOX21_PR_LUC_Followup is a secondary assay for specificity for the TOX21_PR_BLA_Agonist assay. To differentiate true PR agonists from cytotoxic substances, this follow up assay is multiplexed with a cell viability assay.TOX21_PR_LUC_Followup_Antagonist is one of one assay component(s) measured or calculated from the TOX21_PR_LUC_Followup assay. It is designed to make measurements of luciferase induction, a form of inducible reporter, as detected with bioluminescence signals by CellTiter-Glo Luciferase-coupled ATP quantitation technologyData from the assay component TOX21_PR_LUC_Followup_Antagonist was analyzed into 1 assay endpoint. This assay endpoint, TOX21_PR_LUC_Followup_Antagonist, was analyzed in the positive analysis fitting direction relative to DMSO as the negative control and baseline of activity. Using a type of inducible reporter, gain-of-signal activity can be used to understand changes in the reporter gene as they relate to the gene NR3C3. Furthermore, this assay endpoint can be referred to as a primary readout, because the performed assay has only produced 1 assay endpoint. To generalize the intended target to other relatable targets, this assay endpoint is annotated to the nuclear receptor target family, where the subfamily is steroidal.
Quality Control Precautions: Maintain cells below 85-90% confluence in culture medium. For assay purpose, the cells should be cultured in assay medium with 10% charcoal stripped FBS for 5 days with alternate day medium changed to fresh medium. Especially while in assay culture, the cells should not reach more than 85% confluence as they would become harder to detach if they reach over confluence.Assay Protocol: HEK293-PR-A-luc cells were dispensed at 3,000 cells/5 uL/well of culture medium into white wall/solid-bottom 1536-well plates using a Multidrop Combi (ThermoFisher Scientific, Waltham, MA) dispenser. After the assay plates were incubated at 37C and […] for 5 h, 23 nL of compounds dissolved in DMSO, positive controls or DMSO only was transferred to the assay plate by a Pintool station (Kalypsys, San Diego, CA). The plates were incubated at 37C and […] for 16 h. Then 4 uL of ONE-Glo reagent (Promega, Madison, WI) was added to each plate using a BioRAPTR Flying Reagent Dispenser (FRD) workstation (Beckman Coulter, Indianapolis, IN, USA) and luminescence was quantified on a ViewLux (PerkinElmer, Shelton, CT) plate reader after 30 min incubation at room temperature.

| SMILES | AC50 | outcome |
| --- | --- | --- |
| COc1ccc(-c2coc3cc(O)cc(O)c3c2=O)cc1 | 81.7 µM (active) |  |
| c1ccc2c(c1)[nH]c1ccccc12 |  | inactive |
| Nc1ccc(C(=O)OCCCOC(=O)c2ccc(N)cc2)cc1 |  | inactive |
| Oc1ccc(-c2ccccc2)c(Cl)c1 | 29.7 µM (active) |  |

System: not listed separately
Assay: TOX21_PR_LUC_Followup_Antagonist_viability: Viability Assessment in the Tox21 HEK293 Progesterone Receptor (PR) Antagonism Luciferase Follow-Up Assay (AID 2283940; active = hit-call score of the fitted dose curve at least 0.9, where 1 is the maximum)
Conditions: not given
How it was run: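 Multiplexed viability counter-screen: after 5 days in charcoal-stripped-FBS medium, HEK293-PR-A-luc cells are plated, pinned with DMSO-dissolved compounds for 16 h at 37C, and ATP content is quantified luminescently via CellTiter-Glo.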

| SMILES | outcome |
| --- | --- |
| COc1ccc(-c2coc3cc(O)cc(O)c3c2=O)cc1 | inactive |
| c1ccc2c(c1)[nH]c1ccccc12 | inactive |
| Oc1ccc(-c2ccccc2)c(Cl)c1 | inactive |
